This passage reports growth results from PubChem BioAssay (NCI).

Among the test systems are HCT-15 colon; HT29 colon; SNB-75 CNS; SNB-19 CNS; U251 CNS; SK-MEL-5 melanoma; UACC-62 melanoma; LOX IMVI melanoma; SK-MEL-28 melanoma; PC-3 prostate.
Assay in all cases: NCI-60 one-dose screen, 48 h (100 = growth as untreated, 0 = no growth, -100 = all killed)
Common to all, as to settings: 10 µM unless noted

Compounds without any hit were thinned out: in the full panel of roughly 83,000, 20% have a hit.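 Treatment: one concentration, 48 hours, 96-well format. Scoring: percent growth, with anything below 10 considered active.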 Values without a mark were called inactive. Activity calls are given as the source filed them.

Consider `COc1ccc(-c2cc(Nc3ccnc(N4CCOCC4)n3)on2)cc1`, for which the growth with HCT-15 colon is 20.3%; with HT29 colon, 9.4% (active); in the experiment on SNB-75 CNS, -3.66% (active); with SNB-19 CNS, 39%; in the experiment on U251 CNS, 23.2%; with SK-MEL-5 melanoma it was 19.7%. The growth was 60.5% in the experiment with UACC-62 melanoma, 51.9% with LOX IMVI melanoma and 69.3% with SK-MEL-28 melanoma.
On to `O=C1C=CC(=O)N1c1ccc2c(c1)Cc1cc(F)ccc1-2`, for which the growth in the experiment on HCT-15 colon is 97.1%; in the experiment on HT29 colon, 95%; in the experiment on SNB-75 CNS, 75.8%; with SNB-19 CNS, 90.7%; in the experiment on U251 CNS it was 88.9%; in the experiment with SK-MEL-5 melanoma, 98.1%. Besides, the figures for the growth with UACC-62 melanoma, in the experiment with LOX IMVI melanoma and with SK-MEL-28 melanoma were 91.6%, 104% and 99.9%, respectively.
In the case of `COc1ccc(C2C(C#N)=C(N)Oc3n[nH]c(-c4cccs4)c32)cc1I` (stereo not drawn), the growth was 81.4% in the experiment on HCT-15 colon; 98.4% in the experiment on HT29 colon; 77.9% in the experiment with SNB-75 CNS; 87.1% in the experiment on SNB-19 CNS; 90.6% in the experiment with U251 CNS; 85.8% in the experiment with PC-3 prostate. Moreover, the results for the growth in the experiment on LOX IMVI melanoma and with SK-MEL-28 melanoma were 89% and 108%, respectively.
Take `Cc1[nH]c(-c2ccc3cc[nH]c3c2)c2c1C(=O)CCCC2`: the growth is 30.6% in the experiment on HCT-15 colon; 27.4% with HT29 colon; 6.65% (active) with SNB-75 CNS; 53.1% in the experiment with SNB-19 CNS; 48.5% in the experiment on U251 CNS; 49.6% in the experiment on SK-MEL-5 melanoma. Moreover, the growth in the experiment with UACC-62 melanoma is 24.8%; in the experiment on LOX IMVI melanoma it was 16.2%; with SK-MEL-28 melanoma it was 66.2%.
As to `Cc1nn(-c2ccc(F)cc2)c2ncnc(Oc3ccc(NC(=O)Nc4ccc(Cl)c(C(F)(F)F)c4)cc3)c12`, the growth with HCT-15 colon was 111%; in the experiment on HT29 colon it was 109%; in the experiment with SNB-75 CNS, 88.1%; in the experiment with SNB-19 CNS it was 98.9%; in the experiment with U251 CNS it was 97.9%; with SK-MEL-5 melanoma it was 99.1%. Moreover, the growth was 96.6% in the experiment on UACC-62 melanoma, 99.4% in the experiment with LOX IMVI melanoma and 102% with SK-MEL-28 melanoma.
Take `Cc1ccc2c(C(C[N+](=O)[O-])c3ccccc3F)c(-c3ccccc3)[nH]c2c1` (stereo not drawn): the growth is 25.7% in the experiment with HCT-15 colon; 6.14% (active) with HT29 colon; 24.6% with SNB-75 CNS; 49.1% in the experiment with SNB-19 CNS; 25.3% in the experiment on U251 CNS; 48.1% in the experiment with SK-MEL-5 melanoma. In addition, the growth is 42.4% in the experiment with UACC-62 melanoma, 36.4% with LOX IMVI melanoma and 63% with SK-MEL-28 melanoma.
`OC(COc1cccc2ccccc12)CN1CCN(c2ccccc2Cl)CC1` (stereo not drawn): the growth is 99% in the experiment on HCT-15 colon; 85.7% in the experiment with HT29 colon; 86.7% with SNB-75 CNS; 83.4% in the experiment on SNB-19 CNS; 97.8% in the experiment on U251 CNS; 90.7% in the experiment with SK-MEL-5 melanoma. Besides, the growth with UACC-62 melanoma was 93.9%; in the experiment on LOX IMVI melanoma, 92.6%; with SK-MEL-28 melanoma, 112%.
Take `CCCCC(=O)OCC1OC(n2cnc3c(=S)nc[nH]c32)C(OC(=O)CCCC)C1OC(=O)CCCC` (stereo not drawn): the growth in the experiment with HCT-15 colon is 33.1%; with HT29 colon, 27%; with SNB-75 CNS, 51%; with SNB-19 CNS it was 64.2%; in the experiment on U251 CNS, 70.1%; in the experiment with SK-MEL-5 melanoma it was 23.3%. In addition, the growth in the experiment with UACC-62 melanoma is 7.37% (active); in the experiment on LOX IMVI melanoma, 12.1%; in the experiment on SK-MEL-28 melanoma, 85.7%.
As to `CCCCn1c(-c2ccc(C(=O)O/N=C(\N)c3ccc4ccccc4c3)cc2)nc(-c2ccccc2)c1-c1ccccc1`, the growth was 52.1% in the experiment on HCT-15 colon; 74.3% in the experiment with HT29 colon; 23.3% with SNB-75 CNS; 70.3% in the experiment on SNB-19 CNS; 73% in the experiment on U251 CNS; 64.8% in the experiment with PC-3 prostate. For the same compound, the growth is 3.13% (active) in the experiment with LOX IMVI melanoma and 88.5% in the experiment on SK-MEL-28 melanoma.
With `CC(C)CSc1nc(N)nc2c1ncn2C1OC(CO)C(O)C1O` (stereo not drawn), the growth in the experiment on HCT-15 colon was 92.7%; in the experiment with HT29 colon it was 103%; in the experiment on SNB-75 CNS, 101%; in the experiment on SNB-19 CNS, 104%; with U251 CNS, 101%; with SK-MEL-5 melanoma, 96.5%. Also, the growth in the experiment with UACC-62 melanoma was 92.8%; with LOX IMVI melanoma it was 95.3%; with SK-MEL-28 melanoma, 112%.
Turning to `Cc1ccc2c(c1)C(=O)/C(=C/c1cccc(OCC(=O)c3ccc(Cl)cc3)c1)CS2`, the growth in the experiment with HCT-15 colon is 81.3%; in the experiment on HT29 colon, 87.9%; with SNB-75 CNS, 87.6%; in the experiment on SNB-19 CNS it was 93.9%; in the experiment on U251 CNS, 89.7%; with SK-MEL-5 melanoma, 85.1%. Besides, the growth in the experiment with UACC-62 melanoma is 76.2%; with LOX IMVI melanoma, 75.3%; with SK-MEL-28 melanoma, 123%.
As to `O=C1/C(=C/c2ccc3c(c2)OCO3)SC(=S)N1CCc1ccc(O)cc1`, the growth in the experiment on HCT-15 colon is 93%; with HT29 colon, 113%; in the experiment with SNB-75 CNS, 83.7%; in the experiment with SNB-19 CNS, 95.5%; in the experiment on U251 CNS, 102%; in the experiment with SK-MEL-5 melanoma it was 98.2%. For the same compound, the results for the growth in the experiment on UACC-62 melanoma, in the experiment on LOX IMVI melanoma and in the experiment on SK-MEL-28 melanoma were 88%, 91.3% and 104%, respectively.
In the case of `O=C(N/N=C/c1ccccc1O)c1ccccc1Nc1ccnc(C(F)(F)F)c1`, the growth is 24.6% in the experiment with HCT-15 colon; 41.3% in the experiment with HT29 colon; 20.7% with SNB-75 CNS; 21.8% with SNB-19 CNS; 18.8% with U251 CNS; -64.5% (active) in the experiment on SK-MEL-5 melanoma. Moreover, the growth in the experiment on UACC-62 melanoma was -19.1% (active); with LOX IMVI melanoma, 7.93% (active); in the experiment with SK-MEL-28 melanoma, 28.3%.
As to `Oc1cccc(-c2nc(N3CCOCC3)c3c4c(sc3n2)CCCC4)c1`, the growth in the experiment on HCT-15 colon was 49.1%; in the experiment with HT29 colon, 94.7%; with SNB-75 CNS it was 7.14% (active); with SNB-19 CNS, 62.3%; in the experiment on U251 CNS, 52.7%; in the experiment with SK-MEL-5 melanoma, 46.6%. Moreover, the growth was 43.8% with UACC-62 melanoma, 50% in the experiment on LOX IMVI melanoma and 57.8% with SK-MEL-28 melanoma.
As for `O=C1NC(=Nc2ccc(O)cc2)S/C1=C\c1cccc(Cl)c1`, the growth in the experiment with HCT-15 colon is 30.1%; with HT29 colon, 109%; in the experiment on SNB-75 CNS it was 70.9%; in the experiment on SNB-19 CNS, 73.5%; with U251 CNS, 59.3%; in the experiment on SK-MEL-5 melanoma it was 70.6%. Moreover, the growth is 80.9% in the experiment on UACC-62 melanoma, 53.4% in the experiment with LOX IMVI melanoma and 94.7% in the experiment on SK-MEL-28 melanoma.
